Abeta rescue = A-beta toxicity reversal in yeast. yeast expressing A-beta42, growth rescue, OD600, 48 h; response scale: 0% DMSO, 100% iron-clioquinol control. 410,000 compounds, 0.063% hits. Potency, µM (doses to about 46.1 µM), usual class: activators. AID 1347071; also: potency is read from the fitted curve at half-maximal effect; nearly all actives have a fitted effect of over 55% in size
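Yeast growth medium received pinned compounds, then yeast cells expressing toxic A-beta were added; plates incubated at 30 C for 48 hr. Growth read as absorbance at 600 nm, normalized to DMSO and equimolar FeCl3 plus clioquinol controls.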
TDP43 rescue = rescues yeast growth from TDP-43 toxicity | TDP-43 expressing yeast growth rescue, BacTiter-Glo, 24 h | Potency, µM (highest dose often 46.1 µM), without a hit: at the top dose growth rescue (activation), most hits filed as activators | 410,000 compounds, 1.8% hits | AID 652104; also: potency is read from the fitted curve at half-maximal effect; % of control where 0% means no effect; nearly all actives have a fitted effect of over 50% in size
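In this qHTS, compounds that restore growth of yeast expressing TDP-43 appear as activators. Cells (OD600=0.02, galactose medium, raffinose-pregrown) are incubated with compound 24 hr at 30 deg C and growth is quantified by BacTiter-Glo.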
aSyn yeast inh = alpha-synuclein toxicity inhibition in yeast | Yeast expressing alpha-synuclein, growth rescue, BacTiter-Glo, 24 h | Potency, µM (top dose mostly 46.1 µM), for inactives: top-dose growth rescue (activation), usual class: activators | 370,000 compounds, 0.14% hits | AID 652106; also: potency is read from the fitted curve at half-maximal effect; % of control where 0% means no effect; nearly all actives have a fitted effect of over 65% in size
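Screening used galactose-induced yeast with toxic alpha-synuclein levels, exposed to compound for 24 hr at 30 deg C. Cell growth, read with BacTiter-Glo luminescence, gave the measured signal.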
LDHA block = LDHA (human) enzyme inhibition. P00338. purified LDHA, NADH/diaphorase-resazurin fluorescence; active compounds read low. activity change, % (values are at about 110 or 230 µM). 480,000 compounds, 0.15% hits. AID 1347041; in the data active = activity change below about -30%; inconclusive = mostly about -25% to -30%;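 also: plate controls were DMSO wells for no effect and wells without enzyme for full effect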
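Remaining NADH was detected by diaphorase (0.133 mg/mL) converting 37 µM resazurin to fluorescent resorufin, read at 0 and 20 minutes. The preceding 5-minute room-temperature reaction used 2 nM LDHA, 0.2 mM sodium pyruvate and 0.06 mM NADH at pH 7.4.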
FUS suppressor = rescues growth of FUS-expressing yeast; S. cerevisiae FUS-expressing, growth rescue, OD600, 24 h; Potency, µM (highest dose often 76.6 µM), usual class: activators; 390,000 compounds, 0.24% hits; AID 1347120;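 also: potency is read from the fitted curve at half-maximal effect; plate controls were DMSO vehicle for no effect and reference control for full effect; nearly all actives have a fitted effect of over 55% in size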
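Steps: raffinose overnight preculture; dilution to OD 0.005 in 2% galactose minimal medium; compound addition (concentration series); 24hr at 30C, 99% humidity; absorbance read at 600 nm.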
IDH1 R132H inh = blocks human mutant IDH1 R132H enzyme. IDH1-R132H enzyme, NADPH consumption, diaphorase/resazurin fluorescence. Potency, µM (series often up to 76.6 µM), without a hit: at the highest dose activity change, negative = inhibition, usual class: inhibitors. 390,000 compounds, 0.093% hits; also: potency is read from the fitted curve at half-maximal effect; % is scaled to controls: 0 for no effect and ±100 for the full control effect; nearly all actives have a fitted effect of over 65% in size
Target sequence (O75874 whole entry R132H, stated change not applied): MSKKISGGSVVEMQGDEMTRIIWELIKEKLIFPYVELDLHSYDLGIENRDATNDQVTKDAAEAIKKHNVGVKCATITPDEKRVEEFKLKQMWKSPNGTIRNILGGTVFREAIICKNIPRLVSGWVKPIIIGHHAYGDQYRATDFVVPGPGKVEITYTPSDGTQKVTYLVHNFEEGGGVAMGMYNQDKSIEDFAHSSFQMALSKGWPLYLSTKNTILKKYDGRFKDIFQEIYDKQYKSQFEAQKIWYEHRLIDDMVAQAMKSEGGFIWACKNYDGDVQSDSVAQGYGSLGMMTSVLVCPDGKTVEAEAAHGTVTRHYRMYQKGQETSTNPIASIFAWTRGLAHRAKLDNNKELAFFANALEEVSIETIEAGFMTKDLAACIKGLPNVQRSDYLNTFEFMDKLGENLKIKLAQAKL
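IDH1-R132H (0.5 ug/mL dispensed) in pH 7.5 Tris buffer was preincubated 30 min with compound, then given a substrate mix of 0.016 mM NADPH and 2 mM alpha-KG for 80 min at room temperature; remaining NADPH was read by diaphorase/resazurin fluorescence.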
IDH1 autofl = counter-screen for mutant IDH1 inhibitors: fluorescence interference. shares compounds with IDH1 R132H inh. Resorufin detection reagent fluorescence interference, cell-free. inhibition of signal, % at 51.2 µM. 750 tested, under 10 active;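 also: 0% = wells with normal resorufin and full inhibition = wells lacking resorufin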
WT IDH1 inh = wild-type IDH1 (human) inhibition counterscreen; shares compounds with IDH1 R132H inh; WT IDH1 enzyme, NADPH diaphorase/resazurin fluorescence; Potency, µM (titrated, usually from 115 µM), for the others: top-dose activity change, negative = inhibition, hits mostly inhibitors; 750 compounds, 9% hits; AID 623995;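 also: potency is read from the fitted curve at half-maximal effect; 0% = full WT IDH1 enzyme control and full inhibition = no enzyme wells; nearly all actives have a fitted effect of over 55% in size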
Target sequence (O75874 whole entry, looked up): as the sequence (O75874 whole entry R132H, stated change not applied) above, with H132R counted along it
IDH1 R132H conf = confirmation of human mutant IDH1 inhibitors; shares compounds with IDH1 R132H inh; IDH1 R132H enzyme, NADPH diaphorase/resazurin fluorescence; Potency, µM (top dose mostly 76.6 µM), without a hit: top-dose activity change, negative = inhibition, usual class: inhibitors; 750 compounds, 83% hits; also: potency is read from the fitted curve at half-maximal effect; nearly all actives have a fitted effect of over 50% in size
* hit, by the source's call; i = inactive; u = inconclusive; x = not tested or not shown. Only some compounds are listed: those with a hit (about 2% of all), similar ones and a draw of the others. Unless noted, calls follow the shape of the dose curve; as a rule, active = well fitted curve in the direction sought with a large enough effect; inconclusive = small, poorly fitted or top-dose-only effect, or another doubt; inactive = no such curve, though single readings can be large; an effect the other way counts as inactive or inconclusive.

SMILES	Abeta rescue	TDP43 rescue	aSyn yeast inh	LDHA block	FUS suppressor	IDH1 R132H inh	IDH1 autofl	WT IDH1 inh	IDH1 R132H conf
CC(=O)c1cc2c(cc1NC(=O)CSc1nnc(C3CC3)n1C1CC1)OCO2	x	x	x	9	x	x	x	x	x
Fc1ccc(C2Nc3cccc4cccc(c34)N2)cc1	i	-4%	-8%	17	i	-4%	x	x	x
CC(=O)c1cccc(N(C(=O)c2ccco2)C(C(=O)NC2CCCCC2)c2ccc(C)o2)c1 (stereo not given)	i	-17%	6%	-6	i	u	1	1%	40µM*
Cn1c(SSc2ccc(-c3cccnc3)n2C)ccc1-c1cccnc1	i	-7%	2%	3	i	10µM*	1	360%	35µM*
CC1=NNC(=O)/C1=C\c1cn(-c2ccccc2)nc1-c1cccs1	i	-67%	-62%	-8	u	2%	x	x	x
CCCc1cc(N2CCN(C(=O)c3ccco3)CC2)n2c(nc3ccccc32)c1C#N	i	-1%	-7%	0	i	u	-4	u	40µM*
COc1cc(SC#N)ccc1N=Cc1c(C)[nH]n(-c2ccc(Cl)cc2)c1=O	i	5%	-5%	-4	i	u	-1	1%	45µM*
CCOc1ccccc1N(C(=O)c1snc(C(N)=O)c1N)C(C(=O)NC1CCCC1)c1ccco1 (stereo not given)	i	u	6%	-8	x	u	3	2%	40µM*
Fc1ccc(/C=N/Nc2cccc(Cl)c2)cc1F	x	x	x	5	x	x	x	x	x
CCOC(=O)c1c(NC(=O)CN2CCOCC2)sc2c1CCCC2	i	10%	18%	8	i	26µM*	-7	-10%	20µM*
Cc1c(C)n(C)c2ccc(C(=O)N3CCN(c4ccccn4)CC3)cc12	i	17%	5%	-14	i	-2%	x	x	x
O=C(CCC(=O)c1ccc(F)cc1)OCc1cccc([N+](=O)[O-])c1	x	x	x	0	x	x	x	x	x
COc1ccc(-c2csc3nc(C)nc(N4CCCCC4)c23)cc1OC	i	6%	3%	4	i	u	-7	4%	32µM*
CCOc1ccc(S(=O)(=O)/C=C2\NCCc3cc(OC)c(OC)cc32)cc1	x	x	x	12	x	x	x	x	x
CCc1ccc(NC(=O)CN2C(=O)C3CCCN3c3ccc(S(=O)(=O)N(CC)CC)cc32)cc1 (stereo not given)	i	0%	x	-2	u	45µM*	-5	-4%	28µM*
CCOC(=O)c1c(NC(=O)CN2CCCCC2)sc2c1CCN(C(=O)OCC)C2	i	-19%	0%	9	i	12µM*	-2	5%	6.3µM*
Oc1ccc(O)c(C2C[C@@H]3CC[C@H]2C3)c1 (stereo not given in full)	x	x	x	114	x	x	x	x	x
CC(C)=CCc1c(O)cc(O)c2c(=O)c3c(CC=C(C)C)c(O)ccc3oc12	i	-91%	-49%	-21	i	45µM*	4	6%	40µM*
CCOc1ccccc1N(C(=O)c1snc(C(N)=O)c1N)C(C(=O)NC1CCCC1)c1cccs1 (stereo not given)	i	18%	-6%	-2	u	u	4	4%	u
CNC(=O)/C(C#N)=C/c1c(N(Cc2ccccc2)Cc2ccccc2)nc2c(C)cccn2c1=O	i	u	10%	-6	u	52µM*	-1	2%	14µM*
CC(NC(=O)Cc1csc2nc(-c3ccccc3)cn12)c1ccc(S(C)(=O)=O)cc1 (stereo not given)	x	x	x	1	x	x	x	x	x
CC(=O)n1nc(NCc2c(F)cccc2Cl)nc1NCc1c(F)cccc1Cl	x	x	x	1	x	x	x	x	x
C(=N\Nc1cccc2cccnc12)/c1c[nH]c2ccccc12	x	x	x	15	x	x	x	x	x
O=c1[nH]c(=O)n(Cc2ccccc2)c2nc(-c3ccncc3)n(CC3CCCO3)c12 (stereo not given)	x	x	x	-3	x	x	x	x	x
Cc1ccc(C)c(N(C)C(=O)c2cc3c(=O)[nH]c4ccc(C)cc4c3s2)c1	i	12%	5%	-5	i	21µM*	-3	u	11µM*
CCc1c(C)sc(NC(=O)OC)c1C#N	x	x	x	2	x	x	x	x	x
C=C(C)COc1cc(C)cc2oc(=O)c(CC(=O)NCCc3ccc(S(N)(=O)=O)cc3)c(C)c12	x	x	x	7	x	x	x	x	x
Cc1ccc(S(=O)(=O)Oc2ccc3c(c2)O/C(=C\c2cccnc2)C3=O)cc1	i	-11%	3%	-4	i	u	-10	-3%	25µM*
COC(=O)/C=C1\OC(c2ccccc2)c2ccccc21 (stereo not given)	i	29%	-1%	-1	i	x	x	x	x

Screening data as filed in PubChem BioAssay.
